Source: PubChem
Jurkat NFkB inh = inhibitors of the PMA/ionomycin-induced NF-kB reporter in Jurkat cells; PMA/ionomycin-induced NF-kB luciferase reporter, luminescence; actives 0.53% (n = 330,000); inhibition, % at 4 µM; AID 435003; in the data active means inhibition above about 50%
Gli-Sufu antag = antagonists of Gli-Sufu signaling; Sufu-KO-LIGHT fibroblasts, Gli luciferase reporter luminescence; inhibition, % at 5 µM; actives 0.74% (n = 340,000); AID 588413;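 active means inhibition above about 55%, limit read from the data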
697 NFkB inh = lowers PMA/ionomycin-induced NF-kB signal in 697 B cells; inhibition, % at 4 µM; actives 0.33% (n = 330,000); 697 B-cell NF-kB luciferase reporter, 16 h; in the data active means inhibition above about 35%
Beta cell apopt = beta cell apoptosis inhibition; actives 0.8% (n = 300,000); INS-1E cytokine-induced death, ATP luminescence, 48 h; percent of positive-control rescue, neutral wells zero; protection from apoptosis, % (concentration not given with the values);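 active means Every replicate reaches about 75%, or at least half do and their mean reaches it too, limit read from the data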;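 further: higher means more ATP so stronger rescue from cytokine killing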
Jurkat NFkB conf = inhibitors of the PMA/ionomycin-induced NF-kB reporter in Jurkat cells, retest. AID 435020. actives 27% (n = 2,700). inhibition, % at 4 µM. shares compounds with Jurkat NFkB inh. Jurkat NF-kB luciferase, 16 h;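 active means inhibition reaching about 45% at 4 µM in either replicate, limit read from the data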
697 NFkB conf = lowers PMA/ionomycin-induced NF-kB signal in 697 B cells | shares compounds with 697 NFkB inh | 697 B-cell NF-kB luciferase, 16 h | inhibition, % at 4 µM | actives 35% (n = 2,000); in the data active means inhibition mostly above about 28%, no sharp cut-off; inactive means mostly below about 22%
Of the large screens only hits and unclear results are named; the others gave an inactive call (follow-up assays come after a bar, where shown). Sampled rows, rich in hits. Any-hit rate of the full collection: about 1.8%.

c1ccc2c(CN3CCN(C4CCCCC4)CC3)c[nH]c2c1	none
COc1cc(/C=C(/C)[N+](=O)[O-])ccc1OCc1ccccc1Cl	Beta cell apopt 92
C=C1C(=O)O[C@@H]2C[C@@H](C)[C@@H]3C=CC(=O)[C@@]3(C)[C@@H](O)[C@H]12	Jurkat NFkB inh 99, Gli-Sufu antag 97, 697 NFkB inh 102, Beta cell apopt 112 | Jurkat NFkB conf 95 | 697 NFkB conf 105
Nc1ncnc2c1ccn2[C@@H]1O[C@H](CO)[C@@H](O)[C@H]1O	Jurkat NFkB inh 86, 697 NFkB inh 75 (no result: Beta cell apopt) | Jurkat NFkB conf 85 | 697 NFkB conf 98
C[C@@H]1O[C@@H](O[C@H]2C[C@@H](O)[C@]3(CO)[C@H]4[C@H](O)C[C@]5(C)[C@@H](C6COC(=O)C6)CC[C@]5(O)[C@@H]4CC[C@]3(O)C2)[C@H](O)[C@H](O)[C@H]1O (stereo not given in full)	Jurkat NFkB inh 96 | Jurkat NFkB conf 72 | 697 NFkB conf inactive
C[C@@H]1O[C@@H](O[C@@H]2C=C3CCC4C(CC[C@]5(C)[C@@H](c6ccc(=O)oc6)CC[C@]45O)[C@@]3(C)CC2)[C@H](O)[C@H](O)[C@H]1O (stereo not given in full)	Jurkat NFkB inh 100, 697 NFkB inh 102 | Jurkat NFkB conf 97 | 697 NFkB conf 99
C[n+]1c(-c2ccccc2)cc(-c2ccc(O)cc2)cc1-c1ccccc1	none
CCN1C[C@]2(CO)CC[C@H](OC)[C@@]34C5C[C@H]6[C@H](OC)C5[C@](O)(C[C@H]6OC)[C@@](O)(C(OC)C23)[C@@H]14 (stereo not given in full)	none
CC(=O)C1CCC2(O)C3CCC4=CC(=O)CCC4(C)C3CCC12C (stereo not given)	none (no result: Jurkat NFkB inh, 697 NFkB inh, Beta cell apopt)
CC(=O)OC1CC(OC2C(O)CC(OC3C(O)CC(OC4CCC5(C)C(CCC6C5CCC5(C)C(C7=CC(=O)OC7)CCC65O)C4)OC3C)OC2C)OC(C)C1OC1OC(CO)C(O)C(O)C1O (stereo not given)	none (no result: Jurkat NFkB inh, 697 NFkB inh, Beta cell apopt)
Cc1ccc(-c2cc(-c3ccccc3)cc(-c3ccccc3)[n+]2-c2ccccc2C(=O)O)cc1	none
Cn1c(O)c(Cc2ccc(OCc3ccccc3)cc2)c(=O)n(C)c1=O	none
CCC(C)C1NC(=O)C(NC(=O)C(CC(C)C)N(C)C(=O)C2CCCN2C(=O)C(C)O)C(C)OC(=O)C(Cc2ccc(OC)cc2)N(C)C(=O)C2CCCN2C(=O)C(CC(C)C)NC(=O)[C@H](C)C(=O)[C@H](C(C)C)OC(=O)CC1O (stereo not given in full)	Gli-Sufu antag 90 (no result: Jurkat NFkB inh, 697 NFkB inh, Beta cell apopt)
C=C(C=O)CC1CC(O)[C@]2(C)OC3CC4OC5C[C@]6(C)O[C@]7(C)CCC8OC9C[C@]%10(C)OC%11C(C)=CC(=O)OC%11CC%10OC9C[C@@H](C)C8OC7CC6O[C@]5(C)CC5OC5C4OC3CC2O1 (stereo not given in full)	Jurkat NFkB inh 96, Gli-Sufu antag 75, Beta cell apopt 101 | Jurkat NFkB conf 96 | 697 NFkB conf 38
Fc1ccc(CNC2CN3CCC2CC3)cc1 (stereo not given)	none
COc1cccc(-n2c(/C=C/c3ccc(O)c(O)c3)nc3ccccc3c2=O)c1	none
O=C(c1cccn2c(=O)c3cc(Br)ccc3nc12)N1CCC2(CC1)OCCO2	none
CC1=CC2/C=C(\C)CCC(O)C(O)/C=C/C(=O)C23C(=O)NC(CC(C)C)C3C1C (stereo not given)	Jurkat NFkB inh 79, 697 NFkB inh 38, Beta cell apopt 106 | Jurkat NFkB conf inactive | 697 NFkB conf inactive
C=Cc1ccc(Cn2c(C(=O)O)c(C=O)c3ccccc32)cc1	none
CCOP(=S)(OCC)Oc1cc(C)oc(=O)c1Cl	none
C[n+]1ccc(-c2ccccc2)c2ccccc21	none
CCCCCn1c(=O)c(C(=O)Nc2ccccc2Cl)c(O)c2ccccc21	none
CCCCOC(=O)c1ccccc1N	none (no result: Jurkat NFkB inh, 697 NFkB inh, Beta cell apopt)
CC(=O)OC1(C)CC(C)C(=O)C(C(O)CC2CC(=O)NC(=O)C2)C1 (stereo not given)	Gli-Sufu antag 89 (no result: Jurkat NFkB inh, 697 NFkB inh, Beta cell apopt)
Nc1ccccc1C(=O)OCCc1ccccc1	none | Jurkat NFkB conf inactive | 697 NFkB conf inactive
COc1cc([C@@H]2c3cc4c(cc3[C@@H](OC)[C@H]3COC(=O)[C@H]23)OCO4)cc(OC)c1O	Jurkat NFkB inh 57 | Jurkat NFkB conf 47
c1ccc2c(CN3CCCCCCC3)c[nH]c2c1	Beta cell apopt 104
O=C(NC(Cc1cnc[nH]1)C(=O)O)c1ccccc1 (stereo not given)	none
Fc1ccc(Cn2nnnc2C(c2ccc(Cl)cc2)N2CC=C(c3ccc(F)cc3)CC2)cc1 (stereo not given)	none
Fc1ccc(C[n+]2c(-c3ccccc3)cc(-c3ccccc3)cc2-c2ccccc2)cc1	Beta cell apopt 128
CC(=O)OC[C@]12CCC(C)=C[C@H]1O[C@@H]1[C@H](O)[C@@H](OC(C)=O)[C@@]2(C)[C@]12CO2	Jurkat NFkB inh 97, Gli-Sufu antag 92, 697 NFkB inh 98 (no result: Beta cell apopt) | Jurkat NFkB conf 99 | 697 NFkB conf 94
C/C=C(\C)C(=O)N[C@@H](c1ccccc1)[C@@H](O)C(=O)O[C@H]1C[C@@]2(O)[C@@H](OC(=O)c3ccccc3)C3[C@](C)(C(=O)[C@H](OC(C)=O)C(=C1C)C2(C)C)[C@@H](O)C[C@H]1OC[C@@]31OC(C)=O (stereo not given in full)	Jurkat NFkB inh 66 | Jurkat NFkB conf 71
C[C@@H]1O[C@@H](O[C@@H]2C=C3CC[C@@H]4C(CC[C@]5(C)[C@@H](c6ccc(=O)oc6)CC[C@]45O)[C@@]3(C)CC2)[C@H](O)[C@H](O)[C@H]1O (stereo not given in full)	Jurkat NFkB inh 100, 697 NFkB inh 90 | Jurkat NFkB conf 94 | 697 NFkB conf 99
Cc1cc(OCC(=O)NCc2cccnc2)c2c3c(c(=O)oc2c1)CCCC3	none (no result: Beta cell apopt)
Cc1nn(Cc2ccccc2Cl)c(C)c1C(=O)OCC(=O)NC1CCS(=O)(=O)C1 (stereo not given)	none
COc1ccc(-n2cnc3cc(C(=O)N4CCC5(CC4)OCCO5)ccc32)cc1	Jurkat NFkB inh 50 | Jurkat NFkB conf inactive
OC1/C(=C/c2ccc(F)cc2)N2CCC1CC2 (stereo not given)	none
